Results from the supplement of paper PMC10849652.
Targets with a hit are over-represented here; the source holds about 8,800 in all. About 0.5% of all pairs of compound and target were hits. A number with no mark means an inactive call.

Experiments:
Test in all cases: log2 fold change, soluble protein after heating vs DMSO (PISA); higher = thermal stabilisation; K562 lysate, 10 uM; active = over 0.2 and 3.5 SD of the protein, either way, in both replicates (recomputed)
alvocidib = compound: CN1CC[C@H](c2c(O)cc(O)c3c(=O)cc(-c4ccccc4Cl)oc23)[C@H](O)C1 [alvocidib]
In short: (§1)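 Soluble protein was defined as the supernatant remaining after 21,000xg for 90 min, following pooling of heated aliquots and adjustment to 0.5% NP-40 at 4°C. Before that, crude K562 extract at 1 mg/mL protein in PBS pH 7.4 with 1 mM MgCl2 was treated with 10 μM compound for 30 min and heated for 3 min across 48°C-58°C. Quantification used TMTpro 16plex LC-MS/MS with channel sums equalised, and values are log-two fold changes in thermal stability relative to solvent controls from duplicates.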

Tubastatin A = compound: CN1CCc2c(c3ccccc3n2Cc2ccc(C(=O)NO)cc2)C1 [Tubastatin A]
In short: as §1

[1] = compound: CNC(=O)C1=CC=CC=C1NC2=NC(=NC=C2Cl)NC3=C(C=C(C=C3)N4CCOCC4)OC
In short: as §1

defactinib = compound: CNC(=O)c1ccc(Nc2ncc(C(F)(F)F)c(NCc3nccnc3N(C)S(C)(=O)=O)n2)cc1 [defactinib]
In short: as §1

[2] = compound: CNc1nc(-c2ccc3c(N)n[nH]c3c2)cc(N2C[C@@H](C(=O)NC3CCCCC3)CC[C@H]2C)n1
In short: as §1

encorafenib = compound: COC(=O)N[C@@H](C)CNc1nccc(-c2cn(C(C)C)nc2-c2cc(Cl)cc(NS(C)(=O)=O)c2F)n1 [encorafenib]
In short: as §1

[3] = compound: COC(=O)[C@H](CCSC)NC(=O)C1=C(C=C(C=C1)NC[C@H](CS)N)C2=CC=CC=C2
In short: as §1

alisertib = compound: COc1cc(Nc2ncc3c(n2)-c2ccc(Cl)cc2C(c2c(F)cccc2OC)=NC3)ccc1C(=O)O [alisertib]
In short: as §1

[4] = compound: COc1cc2nc(-c3cc(F)ccc3O)nc(N[C@@H]3CNC[C@H]3C(C)(C)O)c2cc1OC
In short: as §1

gefitinib = compound: COc1cc2ncnc(Nc3ccc(F)c(Cl)c3)c2cc1OCCCN1CCOCC1 [gefitinib]
In short: as §1

UniProt A4D1P6, sequence (A4D1P6 whole entry, looked up): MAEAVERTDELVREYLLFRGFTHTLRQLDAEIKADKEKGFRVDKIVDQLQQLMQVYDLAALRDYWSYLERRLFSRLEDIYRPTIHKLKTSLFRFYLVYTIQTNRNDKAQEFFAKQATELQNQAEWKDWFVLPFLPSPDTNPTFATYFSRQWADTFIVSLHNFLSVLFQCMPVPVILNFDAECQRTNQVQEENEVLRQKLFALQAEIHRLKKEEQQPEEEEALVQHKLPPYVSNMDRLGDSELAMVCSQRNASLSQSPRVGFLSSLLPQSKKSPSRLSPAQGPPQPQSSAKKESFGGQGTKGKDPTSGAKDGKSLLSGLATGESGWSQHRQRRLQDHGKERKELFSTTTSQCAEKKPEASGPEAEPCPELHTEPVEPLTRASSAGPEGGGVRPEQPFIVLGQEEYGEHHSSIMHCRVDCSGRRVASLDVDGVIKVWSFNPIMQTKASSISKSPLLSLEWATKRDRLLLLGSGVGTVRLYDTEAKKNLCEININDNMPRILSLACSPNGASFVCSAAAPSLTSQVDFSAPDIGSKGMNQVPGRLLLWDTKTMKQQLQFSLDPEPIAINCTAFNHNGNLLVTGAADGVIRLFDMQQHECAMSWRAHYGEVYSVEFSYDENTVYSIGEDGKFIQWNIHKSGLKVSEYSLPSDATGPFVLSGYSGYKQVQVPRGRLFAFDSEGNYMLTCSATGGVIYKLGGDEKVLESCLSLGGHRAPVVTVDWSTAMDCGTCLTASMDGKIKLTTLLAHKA
UniProt Q96JH7, sequence (Q96JH7 whole entry, looked up): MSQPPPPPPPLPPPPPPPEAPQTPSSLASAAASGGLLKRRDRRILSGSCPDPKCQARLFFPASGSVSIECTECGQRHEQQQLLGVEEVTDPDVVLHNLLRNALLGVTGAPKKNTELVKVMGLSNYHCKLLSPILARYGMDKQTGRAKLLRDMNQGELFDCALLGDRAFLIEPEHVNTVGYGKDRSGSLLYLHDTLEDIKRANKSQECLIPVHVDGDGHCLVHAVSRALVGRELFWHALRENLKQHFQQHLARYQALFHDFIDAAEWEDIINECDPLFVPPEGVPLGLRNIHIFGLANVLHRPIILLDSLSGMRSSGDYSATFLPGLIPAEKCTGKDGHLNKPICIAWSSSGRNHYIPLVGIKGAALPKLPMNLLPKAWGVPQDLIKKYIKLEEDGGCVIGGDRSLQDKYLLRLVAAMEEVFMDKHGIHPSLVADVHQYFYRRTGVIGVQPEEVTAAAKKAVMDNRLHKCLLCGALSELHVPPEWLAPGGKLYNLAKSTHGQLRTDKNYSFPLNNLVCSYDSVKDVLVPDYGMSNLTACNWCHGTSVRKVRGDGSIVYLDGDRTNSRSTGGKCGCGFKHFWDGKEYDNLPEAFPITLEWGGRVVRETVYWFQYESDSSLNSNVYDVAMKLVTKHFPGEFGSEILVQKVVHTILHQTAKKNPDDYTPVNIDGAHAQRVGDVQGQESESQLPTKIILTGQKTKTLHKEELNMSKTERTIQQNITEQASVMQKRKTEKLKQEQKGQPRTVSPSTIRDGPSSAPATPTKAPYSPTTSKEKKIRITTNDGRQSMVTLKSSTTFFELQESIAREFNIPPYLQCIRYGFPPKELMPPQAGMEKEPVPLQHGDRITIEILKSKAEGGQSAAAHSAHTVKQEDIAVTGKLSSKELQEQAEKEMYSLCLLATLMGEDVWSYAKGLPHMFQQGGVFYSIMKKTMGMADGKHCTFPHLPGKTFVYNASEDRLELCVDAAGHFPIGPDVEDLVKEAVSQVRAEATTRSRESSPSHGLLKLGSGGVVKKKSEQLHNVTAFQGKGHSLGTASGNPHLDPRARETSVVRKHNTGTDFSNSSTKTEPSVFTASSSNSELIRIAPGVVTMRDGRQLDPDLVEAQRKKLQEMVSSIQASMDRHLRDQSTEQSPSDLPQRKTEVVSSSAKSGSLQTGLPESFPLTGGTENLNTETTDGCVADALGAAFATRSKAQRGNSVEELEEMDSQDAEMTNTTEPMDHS
UniProt Q9BQA1, sequence (Q9BQA1 whole entry, looked up): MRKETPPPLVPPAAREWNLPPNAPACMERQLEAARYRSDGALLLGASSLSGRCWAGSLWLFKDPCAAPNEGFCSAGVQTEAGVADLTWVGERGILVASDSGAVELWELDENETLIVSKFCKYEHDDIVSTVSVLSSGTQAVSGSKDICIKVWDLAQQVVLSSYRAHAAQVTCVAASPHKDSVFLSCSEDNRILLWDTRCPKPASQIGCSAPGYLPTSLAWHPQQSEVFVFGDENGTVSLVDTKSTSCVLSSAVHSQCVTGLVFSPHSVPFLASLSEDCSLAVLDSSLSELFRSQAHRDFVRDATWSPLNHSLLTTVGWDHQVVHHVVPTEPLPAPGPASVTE
UniProt P07947, sequence (P07947 whole entry, looked up): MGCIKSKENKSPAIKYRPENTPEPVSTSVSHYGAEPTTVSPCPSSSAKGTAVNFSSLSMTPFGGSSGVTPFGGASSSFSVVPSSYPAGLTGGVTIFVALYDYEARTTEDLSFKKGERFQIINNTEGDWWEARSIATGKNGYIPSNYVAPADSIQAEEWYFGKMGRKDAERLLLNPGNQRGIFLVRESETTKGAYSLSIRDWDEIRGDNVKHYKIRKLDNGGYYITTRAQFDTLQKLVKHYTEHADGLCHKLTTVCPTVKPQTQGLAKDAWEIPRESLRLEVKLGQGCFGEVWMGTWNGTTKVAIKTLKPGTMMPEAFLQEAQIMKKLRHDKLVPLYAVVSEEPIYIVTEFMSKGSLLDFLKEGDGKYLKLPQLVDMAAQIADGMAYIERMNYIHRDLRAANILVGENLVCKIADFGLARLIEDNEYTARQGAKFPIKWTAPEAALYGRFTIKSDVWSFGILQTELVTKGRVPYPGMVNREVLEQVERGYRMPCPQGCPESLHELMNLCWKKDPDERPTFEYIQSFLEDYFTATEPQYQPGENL
UniProt O00258, sequence (O00258 whole entry, looked up): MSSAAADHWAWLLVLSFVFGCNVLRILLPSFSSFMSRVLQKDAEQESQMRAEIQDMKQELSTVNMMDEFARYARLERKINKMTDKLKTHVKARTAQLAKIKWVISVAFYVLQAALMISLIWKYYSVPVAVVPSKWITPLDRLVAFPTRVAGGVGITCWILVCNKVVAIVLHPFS
UniProt Q8TBZ3, sequence (Q8TBZ3 whole entry, looked up): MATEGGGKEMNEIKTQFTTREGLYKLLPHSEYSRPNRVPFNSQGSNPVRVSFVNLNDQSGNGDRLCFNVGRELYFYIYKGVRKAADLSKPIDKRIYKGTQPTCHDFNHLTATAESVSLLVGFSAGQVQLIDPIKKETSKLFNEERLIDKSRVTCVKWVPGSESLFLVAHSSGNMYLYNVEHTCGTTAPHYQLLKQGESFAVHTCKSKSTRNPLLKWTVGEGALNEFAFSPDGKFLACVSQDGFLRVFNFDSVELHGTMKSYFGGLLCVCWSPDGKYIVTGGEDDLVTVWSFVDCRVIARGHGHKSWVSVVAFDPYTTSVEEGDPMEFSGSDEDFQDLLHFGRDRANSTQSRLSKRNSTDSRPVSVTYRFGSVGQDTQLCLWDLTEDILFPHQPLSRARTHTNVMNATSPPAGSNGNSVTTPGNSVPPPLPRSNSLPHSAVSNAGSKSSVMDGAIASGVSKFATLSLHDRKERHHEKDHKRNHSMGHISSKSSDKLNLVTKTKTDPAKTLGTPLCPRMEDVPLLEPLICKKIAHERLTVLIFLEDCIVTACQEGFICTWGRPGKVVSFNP
UniProt Q9BRT2, sequence (Q9BRT2 whole entry, looked up): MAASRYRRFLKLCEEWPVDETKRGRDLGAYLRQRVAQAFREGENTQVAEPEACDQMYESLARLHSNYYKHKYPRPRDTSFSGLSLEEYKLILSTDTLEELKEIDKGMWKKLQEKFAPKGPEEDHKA
UniProt Q08AM6, sequence (Q08AM6 whole entry, looked up): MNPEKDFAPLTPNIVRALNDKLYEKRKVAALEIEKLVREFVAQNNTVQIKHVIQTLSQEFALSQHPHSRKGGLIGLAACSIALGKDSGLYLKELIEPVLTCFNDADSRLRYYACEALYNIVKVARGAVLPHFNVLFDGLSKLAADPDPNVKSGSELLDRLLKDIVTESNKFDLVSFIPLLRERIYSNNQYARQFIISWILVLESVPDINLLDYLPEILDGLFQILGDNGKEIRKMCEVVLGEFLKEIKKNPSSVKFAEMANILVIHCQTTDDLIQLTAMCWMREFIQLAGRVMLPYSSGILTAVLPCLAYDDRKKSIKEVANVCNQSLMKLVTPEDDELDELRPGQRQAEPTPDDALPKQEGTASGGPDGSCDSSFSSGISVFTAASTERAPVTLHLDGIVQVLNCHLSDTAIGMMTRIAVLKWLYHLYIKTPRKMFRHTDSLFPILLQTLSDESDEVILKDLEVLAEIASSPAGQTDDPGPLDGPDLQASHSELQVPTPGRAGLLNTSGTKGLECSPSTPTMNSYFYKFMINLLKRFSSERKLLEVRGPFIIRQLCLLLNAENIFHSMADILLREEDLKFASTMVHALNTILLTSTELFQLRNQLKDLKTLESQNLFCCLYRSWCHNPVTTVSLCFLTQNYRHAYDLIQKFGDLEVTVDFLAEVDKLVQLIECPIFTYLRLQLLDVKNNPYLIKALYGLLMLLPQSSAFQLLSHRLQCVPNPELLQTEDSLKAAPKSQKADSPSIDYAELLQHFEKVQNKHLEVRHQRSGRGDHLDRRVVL
UniProt P22695, sequence (P22695 whole entry, looked up): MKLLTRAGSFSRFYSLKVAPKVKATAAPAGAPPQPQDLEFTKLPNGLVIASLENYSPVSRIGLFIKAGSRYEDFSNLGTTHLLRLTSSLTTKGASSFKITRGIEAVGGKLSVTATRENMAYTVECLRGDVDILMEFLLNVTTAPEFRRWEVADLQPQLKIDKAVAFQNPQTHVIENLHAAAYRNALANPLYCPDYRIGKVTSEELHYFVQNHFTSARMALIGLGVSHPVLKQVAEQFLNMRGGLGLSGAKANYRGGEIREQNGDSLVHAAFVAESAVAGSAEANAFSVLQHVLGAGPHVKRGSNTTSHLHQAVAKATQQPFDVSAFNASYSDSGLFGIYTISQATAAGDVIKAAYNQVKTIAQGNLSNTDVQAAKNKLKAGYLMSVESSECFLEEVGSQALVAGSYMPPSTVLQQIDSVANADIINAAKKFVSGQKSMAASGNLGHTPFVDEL

| Target | log2 fold change (alvocidib) | log2 fold change (Tubastatin A) | log2 fold change [1] | log2 fold change (defactinib) | log2 fold change [2] | log2 fold change (encorafenib) | log2 fold change [3] | log2 fold change (alisertib) | log2 fold change [4] | log2 fold change (gefitinib) |
| --- | --- | --- | --- | --- | --- | --- | --- | --- | --- | --- |
| WDR20 isoform 7 (UniProt Q8TBZ3) | -0.041 | -0.035 | 0.02 | -0.049 | -0.13 | 0.078 | -0.114 | 0.175 | -0.002 | -0.149 |
| VAMP2 (UniProt P63027) | 0.019 | 0.027 | 0.035 | 0.112 | -0.01 | 0.05 | -0.057 | 0.014 | 0.001 | 0.018 |
| ZC2HC1A (UniProt Q96GY0) | -0.034 | -0.044 | -0.021 | -0.155 | -0.04 | 0.03 | -0.235 (active) | -0.073 | -0.021 | 0.019 |
| UQCRC2 (UniProt P22695) | -0.005 | 0.035 | -0.013 | 0.014 | 0.01 | -0.001 | -0.013 | 0.022 | 0.024 | -0.013 |
| VCPIP1 (UniProt Q96JH7) | -0.049 | -0.026 | -0.01 | 0.022 | 0.113 | 0.005 | 0.141 | 0.003 | -0.006 | -0.04 |
| UTP3 (UniProt Q9NQZ2) | 0.04 | -0.022 | -0.047 | 0.151 | 0.089 | 0.05 | 0.005 | -0.042 | -0.002 | -0.017 |
| ZMAT2 (UniProt Q96NC0) | -0.001 | 0.053 | -0.012 | -0.001 | -0.037 | -0.035 | -0.014 | 0.009 | 0.001 | 0.013 |
| ZNF609 (UniProt O15014) | -0.028 | -0.044 | 0.02 | -0.026 | 0.074 | 0.002 | 0.013 | -0.01 | 0.018 | -0.002 |
| VAV1 (UniProt P15498) | 0.005 | -0.117 | -0.028 | 0.018 | 0.007 | -0.026 | 0.025 | -0.006 | -0.044 | 0.024 |
| ZMYND8 isoform 19 (UniProt Q9ULU4) | 0 | -0.091 | 0.017 | 0.104 | -0.052 | -0.002 | 0.065 | 0.022 | -0.046 | -0.023 |
| WIPI2 (UniProt Q9Y4P8) | -0.036 | 0.005 | -0.007 | 0.036 | -0.051 | 0.029 | 0.049 | -0.033 | -0.012 | -0.027 |
| USP34 (UniProt Q70CQ2) | 0.035 | -0.045 | 0.009 | 0.006 | -0.014 | 0.033 | 0.09 | 0 | 0.017 | 0.013 |
| YES1 (UniProt P07947) | -0.065 | 0.171 | -0.003 | -0.228 | -0.094 | -0.009 | -0.024 | 0.049 | 0.087 | -0.13 |
| WIPI2 isoform 6 (UniProt Q9Y4P8) | -0.015 | – | – | – | – | – | – | – | – | – |
| XPO5 (UniProt Q9HAV4) | 0.025 | -0.184 | -0.014 | -0.002 | -0.019 | 0.021 | 0.012 | -0.004 | 0 | 0.013 |
| XPOT (UniProt O43592) | 0.004 | -0.133 | -0.004 | 0.011 | -0.042 | 0.005 | -0.094 | 0 | 0.005 | 0.01 |
| WDR91 (UniProt A4D1P6) | -0.018 | -0.097 | 0.017 | -0.003 | -0.056 | 0.026 | 0.1 | 0.013 | -0.007 | -0.004 |
| UQCC2 (UniProt Q9BRT2) | 0.079 | 0.05 | -0.027 | 0 | 0.006 | 0.021 | -0.025 | 0.029 | 0.017 | -0.059 |
| ZNF451 (UniProt Q9Y4E5) | -0.011 | -0.121 | 0.027 | 0 | -0.014 | -0.03 | 0.07 | 0.008 | -0.012 | -0.009 |
| WDR36 (UniProt Q8NI36) | 0.021 | -0.102 | 0.028 | -0.018 | -0.062 | -0.025 | 0.134 | 0.008 | 0.004 | -0.03 |
| VAC14 (UniProt Q08AM6) | 0 | -0.036 | 0.022 | 0.007 | 0.005 | 0.04 | -0.051 | 0.008 | 0.006 | 0.003 |
| WDR77 (UniProt Q9BQA1) | 0.242 (active) | 0.004 | 0.002 | -0.012 | 0.012 | 0.055 | -0.07 | -0.031 | -0.024 | -0.003 |
| VPS28 (UniProt Q9UK41) | -0.018 | -0.034 | 0 | -0.018 | -0.078 | 0.046 | 0.012 | -0.022 | 0 | 0.034 |
| VPS72 (UniProt Q15906) | 0 | 0.028 | 0.041 | -0.078 | -0.02 | -0.016 | -0.134 | -0.058 | -0.017 | -0.108 |
| VPS4A (UniProt Q9UN37) | -0.004 | -0.16 | 0.025 | 0.01 | -0.1 | -0.004 | 0.138 | 0 | -0.004 | -0.025 |
| ZBTB33 (UniProt Q86T24) | -0.028 | -0.005 | -0.178 | -0.062 | 0.119 | 0.018 | -0.004 | -0.059 | -0.307 | 0.086 |
| VPS35L (UniProt Q7Z3J2) | 0 | -0.083 | 0.015 | 0.036 | -0.013 | 0.014 | 0.006 | -0.034 | -0.023 | -0.076 |
| WRB (UniProt O00258) | -0.022 | 0.114 | 0.029 | -0.003 | 0.044 | -0.067 | 0.027 | -0.028 | 0.022 | 0.061 |
| XAB2 (UniProt Q9HCS7) | -0.003 | -0.039 | 0.012 | 0.008 | 0.014 | -0.045 | 0.2 | -0.017 | 0.025 | 0.046 |
| VPS37B (UniProt Q9H9H4) | 0.025 | -0.034 | -0.047 | 0.052 | 0.024 | -0.014 | -0.053 | -0.019 | -0.003 | -0.071 |
